Compound activity (PubChem BioAssay)
Shown is part of a subset that was picked to be rich in hits.
HSV replic up – increases HSV replication in cells | HSV replication augmentation in cells, fold increase | maximum fold increase | hit rate 0.005% among 220,000; in the data active = maximum fold increase above about 1.5; inconclusive = no clear call, values can overlap the other calls; tested in PC3 cells
INS promoter inh – TRM-6 insulin promoter activity inhibition; AID 1273; hit rate 0.9% among 130,000; TRM-6 cells (human fetal islet line), insulin promoter-eGFP reporter, imaging; reporter expression induced with tamoxifen; inhibition, % at 2 µM;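 active = inhibition above the mean plus 3 SD, with well images judged a real hit on visual review, cut at about 60% in these data, passing the limit was not always enough; inconclusive = inhibition over the cutoff but images rejected on review; inactive = inhibition not above the cutoff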
Ins promoter up – MIN6 insulin promoter up-regulation. z-score at 5 µM. hit rate 0.3% among 190,000. AID 1625. MIN6 insulin promoter-GFP reporter, high-content imaging; hits give high values;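 active = z-score above 3 at 5 µM with at least 500 cells counted in the well; inconclusive = wells under 500 cells, flagged as cytotoxic or low count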
Tb hexokinase – blocks Trypanosoma brucei hexokinase 1 activity. recombinant TbHK1, G6PDH-coupled NADH A340. inhibition, % at 10 µM. hit rate 0.11% among 220,000. AID 1430;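 active = inhibition of 50% or more in the single-dose primary screen; inactive = inhibition below 50%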
ROMK primary – modulates human ROMK potassium channel activity | Tet-inducible ROMK, thallium flux fluorescence; actives lie on both sides | B-score at 10 µM | hit rate 2% among 130,000;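 active = signal ratio slope over the read window, or its plate-corrected B-score, at least 3 SD from the plate mean, either direction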;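 also: B-score of the F/F0 ratio slope over 7 to 12 s after thallium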
Target sequence (P48048 whole entry, looked up): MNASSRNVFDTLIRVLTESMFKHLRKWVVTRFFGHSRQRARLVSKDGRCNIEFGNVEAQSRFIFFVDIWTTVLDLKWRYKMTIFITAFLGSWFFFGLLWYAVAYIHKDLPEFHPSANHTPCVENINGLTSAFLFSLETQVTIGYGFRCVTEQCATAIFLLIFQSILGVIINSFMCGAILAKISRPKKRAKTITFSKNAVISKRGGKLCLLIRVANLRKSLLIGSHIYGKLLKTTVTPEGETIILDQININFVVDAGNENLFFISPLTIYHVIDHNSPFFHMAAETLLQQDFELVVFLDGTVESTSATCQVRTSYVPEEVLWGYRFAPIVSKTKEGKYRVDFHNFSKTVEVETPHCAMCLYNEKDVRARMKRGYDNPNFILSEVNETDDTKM
ROMK hit retest – confirmation of human ROMK potassium channel modulators | shares compounds with ROMK primary | ROMK thallium flux, fluorescence ratio; hits give low values | normalized thallium flux (F/F0 slope) at 10 µM | hit rate 54% among 3,000;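 active = Flux at 10 µM at least 3 SD below or above vehicle control mean in one or both replicates; inconclusive = no clear call, values can overlap the other calls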
Large screens that a line does not name were inactive (follow-up assays come after a bar, where shown).

CS(=O)(=O)N1CCC(C(=O)NCc2ccc(Cl)cc2Cl)CC1	none (no result: Ins promoter up)
COCCNc1ccc([N+](=O)[O-])cc1C(=O)Nc1cccc(C)n1	ROMK primary -5.1 (no result: INS promoter inh) | ROMK hit retest 0.029
O=C(NCCO)C1CCN(S(=O)(=O)c2ccc(F)cc2)CC1	ROMK primary -6.9 (no result: HSV replic up) | ROMK hit retest inactive
O=C(NC1CCCCC1)C(=S)N1CCOCC1	none (no result: INS promoter inh)
CCOc1ccc(S(=O)(=O)N(C)C)cc1-c1nc2c(C(C)(C)C)nn(C)c2c(=O)[nH]1	none
CCOC(=O)c1c(NC(=S)Nc2ccccc2)sc2c1CC(C)(C)SC2	none
O=C(CSc1nnc(CNC(=O)c2cccs2)o1)NCC1CCCO1 (stereo not given)	none (no result: INS promoter inh)
Cc1ccc(N2C(=O)[C@@H]3C(c4cccnc4)=NO[C@@H]3C2=O)cc1	none (no result: INS promoter inh, ROMK primary) | ROMK hit retest inactive
O=C(NCc1ccco1)/C(=C\c1ccco1)NC(=O)c1ccco1	none (no result: INS promoter inh, Ins promoter up, ROMK primary)
COc1ccc(OCCn2c(=N)n(CCO)c3ccccc32)cc1	none
CCc1ccc(/C(C)=N/NC(=O)c2ccccn2)cc1	none
CCOCCCNC(=S)Nc1cc(C)cc(C)c1	none
CCC(CNc1cc(OC)cc2cccnc12)NC1CCCCC1 (stereo not given)	none (no result: INS promoter inh, ROMK primary) | ROMK hit retest 0.0536
CN(C)S(=O)(=O)c1cc(NC(=O)CN2CCN(c3ccccc3F)CC2)ccc1Cl	none (no result: INS promoter inh)
COc1ccc([C@H]2[C@H](C(=O)OC(C)(C)C)N3N=Cc4ccccc4C3C23C(=O)c2ccccc2C3=O)c(OC)c1 (stereo not given in full)	none (no result: ROMK primary) | ROMK hit retest 0.06
CCOc1ccc(C(=O)Nc2ccc3c(c2)OCCO3)cc1[N+](=O)[O-]	ROMK primary -3.3 (no result: Ins promoter up) | ROMK hit retest inactive
NC(=O)c1ccc(N2CCCCC2)c(N2C(=O)C3C4C=CC(C4)C3C2=O)c1 (stereo not given)	none
COc1cc2c(C(=O)N3CCN(c4cccc(Cl)c4)CC3)cn(C)c(=O)c2cc1OC	none
CCCCCCCC1CC(CSC(=N)N)OC1=O (stereo not given)	ROMK primary -4.97 | ROMK hit retest 0.0575
COc1cccc(NC(=O)c2cc([N+](=O)[O-])ccc2NCc2cccnc2)c1	ROMK primary -6.7 | ROMK hit retest 0.03
CN=C1c2c(-c3ccccc3)c3cc(OC)ccc3n2CCN1C	ROMK primary -3.7 | ROMK hit retest 0.067
Cc1nn(CCCC(=O)N2CCN(c3ccc(F)cc3)CC2)c(C)c1[N+](=O)[O-]	ROMK primary -6 | ROMK hit retest 0.054
O=C(Nc1ccc(F)cc1)Nc1ccc(NC(=O)c2ccccc2O)cc1	ROMK primary -11 (no result: INS promoter inh) | ROMK hit retest inactive
Cc1cccc(-c2nc(CS(=O)CC(=O)NCCCSC3CCCCC3)c(C)o2)c1 (stereo not given)	ROMK primary -4 (no result: INS promoter inh) | ROMK hit retest 0.059
N#C/C(=C/c1ccc(F)cc1)C(N)=S	ROMK primary -3.1 (no result: INS promoter inh) | ROMK hit retest 0.051
COc1ccc(NC(=O)C(=O)NCCN2CCN(C(=O)c3ccco3)CC2)cc1	none
O=C(c1ccc(CNS(=O)(=O)c2ccc(Br)cc2)cc1)N1CCCC1	none (no result: INS promoter inh)
CN(C1CC(C)(C)NC(C)(C)C1)S(=O)(=O)CC12CCC(CC1=O)C2(C)C (stereo not given)	none (no result: INS promoter inh)
Cc1ccc(-n2cc(CNC(C)Cn3cncn3)c(-c3ccc(F)cc3)n2)cc1 (stereo not given)	none (no result: INS promoter inh)
CSc1ccc(/C=C(\C#N)C(=O)NC2CCCCC2C)cc1 (stereo not given)	ROMK primary -3.1 | ROMK hit retest 0.046
CCN1CCN(C(=O)C2CCN(C(=O)c3cc4sccc4n3CC)CC2)CC1	none (no result: INS promoter inh, ROMK primary)
O=c1c(C=NCCN2CCNCC2)c(-c2ccccc2)[nH]n1-c1ccc([N+](=O)[O-])cc1	none (no result: INS promoter inh)
O=C(Nc1ccc(Cl)cc1)C(c1ccccc1)N1CCOCC1 (stereo not given)	none
COc1cc2ncnc(NCc3ccccc3Cl)c2cc1OC	none (no result: INS promoter inh)
Cc1cc(C#N)c2ccccc2n1	none (no result: INS promoter inh, ROMK primary)
c1ccc(OCCn2cnc3ccccc32)cc1	ROMK primary -2.2 | ROMK hit retest 0.067
Cn1c(/C(C#N)=C/c2cccc(O)c2)nc2ccccc21	ROMK primary -5 (no result: INS promoter inh) | ROMK hit retest 0.049
CN(C)/C=C/C1=CC(=O)CC(C)(C)C1	none
CC(=O)Nc1ccc(/C=C(\C#N)C(=O)NC2CCCCC2C)cc1 (stereo not given)	none (no result: INS promoter inh)
CCCCOc1ccccc1C1CC(=O)NC2=C1C(=O)CCC2 (stereo not given)	ROMK primary 4.65 (no result: HSV replic up) | ROMK hit retest inactive
Cc1cc(C)nc(NCCC(=O)O)n1	none
